The source of these data is PubChem BioAssay AID463173 (ICCB-Longwood Screening Facility, Harvard Medical School, 2010).

The whole screen tested about 52,000 compounds, of which about 1,700 (3.3%) were called active. Only a selection was taken, and actives are over-represented in it overall. Values without a mark were called inactive. Rule as the data show it: active = survival mostly below about 52% (no sharp cut-off); inactive = mostly above about 56%.

The test system of the experiment is Wild type. In words: growth inhibition of S. aureus wild type versus tarO mutant, primary screen, teichoic acid synthesis inhibitors, RN4220, OD600 (AID 463173). The note with it: S. aureus RN4220 wild type/DeltatarO growth, OD600, 18 h, active compounds read low, screened at 18.75 µg/mL (by protocol).
On to `COc1ccc(-c2cc3nc(C)c(CCC(=O)N4CCN(c5ccc(F)cc5)CC4)c(C)n3n2)c(OC)c1`, for which the survival was 85%.

On to `CCOC(=O)CSc1nc2cc3c(cc2c(=O)n1CCCC(=O)NCCc1ccc(OC)c(OC)c1)OCO3`, for which the survival was -4% (active). For `CCCCN(C)C(=O)Cn1ncc2c([nH]c3ccc(C)cc32)c1=O` the value was 81%; for `Cc1ccccc1OCC(=O)Nc1sc2c(c1C(=O)OC(C)C)CCCC2`, 69%. For `COc1ccc(-c2nc(CSCC(=O)NCCc3ccc(C)cc3)c(C)o2)cc1OC` the value was 72%; for `Cc1ccc(O)c(NC(=O)COCc2cc(-c3ccco3)on2)c1`, 87%; for `CCCCOC(=O)c1ccc(NC(=O)c2cc(=O)c3ccccc3o2)cc1`, 93%.

For `N#Cc1cccc(NC(=O)C2CCN(c3cnccn3)CC2)c1`, the survival is 105%. Under `COc1cccc(C2C=C(c3ccc(C)cc3)Nc3c(C(=O)Nc4ccc(F)cc4)cnn32)c1OC` (stereo not drawn) stands -3% (active).

Consider `Fc1ccc(-c2nc(Nc3cccc(C(F)(F)F)c3)nc3c2COc2ccccc2-3)cc1`, for which the survival is 56%. Under `CCOc1ccc(CCNC(=O)Cn2c(C)c3cnn(-c4ccccc4)c(=O)c3c2C)cc1` stands 95%. For `Cc1cc2nc3c(=O)n(C)c(=O)n(C)c3nc2cc1N=CN(C)C` the value was 77%. For `CCCCN1C(=O)C(O)(CC(=O)c2ccc(C(C)(C)C)cc2)c2ccccc21` (stereo not drawn) the value was 3% (active). Consider `CC(C(=O)NCc1ccccc1)n1ccc2cc(S(=O)(=O)N3CCCC3)ccc21` (stereo not drawn), for which the survival is -3% (active). Under `O=C(CSc1nnc(CNC(=O)c2ccccc2F)n1-c1ccccc1)Nc1ccccc1F` stands 66%. With `CN(C)CCNC(=O)c1ccc2c(c1)N(Cc1c(F)cccc1Cl)C(=O)c1ccccc1S2`, the survival is 105%. Consider `CC(=O)Nc1ccc(C(=O)N2CC(C)OC(C)C2)cc1` (stereo not drawn), for which the survival was 133%.

As to `O=C(Nc1ccc(F)c(F)c1)C1CCCN1S(=O)(=O)c1cccc2nsnc12` (stereo not drawn), the survival is 77%.

Turning to `COc1cc(C(=O)N(CCCN(C)C)c2nc3c(OC)cccc3s2)cc(OC)c1OC`, the survival was 124%. For `CCCn1cnc2cc(NC(=O)c3cc(OC)c(OC)c(OC)c3)ccc21` the value was 76%; for `CCOC(=O)c1ccc(N2CCN(c3ccccc3OC)CC2)c(NC(=O)Nc2ccc(CC)cc2)c1`, 80%; for `O=S(=O)(Nc1ccc(Br)cc1)c1ccc2nc(-c3ccccc3)[nH]c2c1`, -3% (active). For `CC(C)=NNC(=O)c1nnn(-c2nonc2N)c1CN1CCOCC1` the value was 108%; for `COc1ccc(OC)c(CNCc2c(C(=O)O)n(Cc3cccc(F)c3)c3cc(OC)ccc23)c1`, -3% (active); for `Cc1cccc(NC(=O)c2c(C)oc3ncn(CC(C)C)c(=O)c23)n1`, 71%. Under `O=C(c1ccccc1)N1CCC(c2nc3c(nnn3Cc3ccccc3)c(=O)[nH]2)CC1` stands 0% (active); under `O=C(NCC1COc2ccccc2O1)c1cn(Cc2ccc(F)cc2)nn1` (stereo not drawn), 107%; under `COc1ccc(OC)c(CNC(=O)CN(c2ccc(C)cc2)S(=O)(=O)N(C)C)c1`, 80%. For `COc1cccc(CNS(=O)(=O)c2cnc(N)nc2)c1`, the survival was 57%. Under `COc1ccc(C(=O)Nc2ccc(N3CCN(c4ccccc4)CC3)c(C(=O)O)c2)cc1` stands 83%. Regarding `CC(C)c1ccc(Nc2c(-c3ccccc3O)nc3cnccn23)cc1`, the survival is 61%. Under `Cc1cc(C)cc(NC(=O)c2cc(C)nc3c2c(C)nn3-c2ccccc2)c1` stands -6% (active).

For `CCCCCOC(=O)CSc1ncnc2c1sc1nc(N3CCOCC3)c3c(c12)CCCC3`, the survival was 61%. For the molecule `CCOc1ccc(-c2cc3nc(C4CCN(C(=O)OC(C)(C)C)CC4)c(C(=O)Nc4ccc(C)c(F)c4)cn3n2)cc1`, the survival was 86%. Under `CC(=O)c1ccc(NC(=O)C2CCC(CNS(=O)(=O)c3cccs3)CC2)cc1` (stereo not drawn) stands 60%. Under `CC(C)Cn1c(=O)c2sccc2n2c(CCCC(=O)NCC(C)c3ccccc3)nnc12` (stereo not drawn) stands 96%; under `CN(C)c1ccc(C(CNS(=O)(=O)c2ccc(Cl)cc2)N2CCCC2)cc1` (stereo not drawn), -3% (active); under `Clc1ccc(-c2nc3ccccn3c2Nc2ccc3c(c2)OCCO3)s1`, 79%. Regarding `O=C(CSc1c2c(nc3ccc(Cl)cc13)CCCC2)N1CCN(c2ccc(Cl)cc2)CC1`, the survival is 53%.

As for `Cc1oc(-c2cccc(Cl)c2)nc1CS(=O)(=O)CC(=O)NCc1ccccc1Cl`, the survival was 75%. Under `CC(C)CCN(Cc1ccco1)C(=O)c1cc2c(s1)-c1ccccc1OC2` stands 7% (active); under `CCCN(CCC)CC(O)Cn1cc(/C=C/C(=O)c2ccc(Br)cc2)c2ccccc21` (stereo not drawn), 85%. Under `CN(Cc1ccccc1)c1ccc(-c2nc(-c3ccccn3)no2)cc1[N+](=O)[O-]` stands 67%; under `COc1ccc(CNCCC(c2ccc3c(c2)OCO3)c2ccccc2OC)cc1` (stereo not drawn), 25%. Turning to `Cc1ccc(C)c(N2CCN(Cc3nnc(-c4ccccc4)o3)CC2)c1`, the survival is 87%. For `CN(C1CCCCC1)S(=O)(=O)Cc1ccccc1` the value was 94%; for `Cc1ccc(C)c(CSc2c(C(C)C)cnc3c2c(=O)n(C)c(=O)n3C)c1`, 126%.

Turning to `COc1ccc(NC(=O)c2cc3c(=O)n(Cc4ccco4)ccc3nc2C)c(OC)c1`, the survival is 88%. Under `Cc1ccc(-c2nc(CS(=O)CC(=O)NCc3ccccc3Cl)c(C)o2)cc1` (stereo not drawn) stands 72%; under `COc1ccc(NC(=O)c2ccco2)cc1NC(=O)c1cc(Cl)ccc1OC`, 65%; under `CSc1cccc(Nc2cc(C(=O)NCCc3ccc(Cl)cc3)c3ccccc3n2)c1`, 120%. For `CC(=O)Nc1ccc(NC(=O)CSc2nc3ccccc3nc2N2CCCCC2)cc1` the value was 90%; for `Cc1nc2ccc(S(=O)(=O)NC(C(=O)NCc3ccc(Cl)cc3)C(C)C)cc2s1` (stereo not drawn), 133%; for `CCn1ccc2cc(S(=O)(=O)N3CCCN(C(=O)Nc4ccc(C)cc4Cl)CC3)ccc21`, 63%. For `COc1ccccc1CNC(=O)c1oc2ccc3c(c2c1C)C(=O)CC(C)(C)O3` the value was 59%; for `O=C(CN1C(=O)c2ccccc2Sc2ncccc21)Nc1cccc(C(F)(F)F)c1`, 85%.

Turning to `O=S1(=O)c2ccccc2N(Cc2ccccc2Cl)c2ccccc21`, the survival was 80%. For `Cc1ccc(N2CCN(S(=O)(=O)c3ccc4oc(=O)c5ncn(C)c5c4c3)CC2)c(C)c1` the value was 121%; for `CCOC(=O)c1c(NC(=O)CN(CC)CC)sc2c1CCC/C2=N\O`, 112%. Regarding `CCC(C(=O)Nc1nnc2n1CCS2)c1ccccc1` (stereo not drawn), the survival was 66%.

Take `C#CCn1c(O)c(N=NC(=O)c2ccncc2)c2cc(Br)ccc21`: the survival is 110%.

As to `CS(=O)(=O)N1CCN(C(=O)c2ccccc2)CC1`, the survival is 110%. For `CCn1ccc2cc(S(=O)(=O)N3CCC(C(=O)NCc4ccc(OC)cc4)CC3)ccc21` the value was -3% (active); for `CCCSCCCNC(=O)c1ccc2c(c1)sc1nc(-c3ccc(OCC)cc3)cn12`, 85%; for `Cc1ccccc1-c1nc2scc(CCNC(=O)C(=O)Nc3ccc(F)cc3F)n2n1`, -4% (active). Regarding `COc1ccccc1OCCn1cc(C(=O)c2cccs2)c2ccccc21`, the survival was 102%. As to `O=c1c2cc3c(cc2nc2sc(Nc4ccc(F)c(Cl)c4)nn12)OCO3`, the survival was 138%. For `COc1cccc(C(=O)Nc2cccc(OCc3cc(=O)n4cccc(C)c4n3)c2)c1` the value was 134%; for `O=C1c2ccccc2C(=O)N1COc1cccc2cccnc12`, 101%. Under `COc1ccccc1CNc1nccn(-c2ccc(F)cc2)c1=O` stands 76%; under `CCOc1ccc(Cn2c(=O)sc3ccccc32)cc1`, 72%; under `Cc1ccc(NC(=O)CC(c2ccc(F)cc2)N2Cc3ccccc3C2=O)cc1C` (stereo not drawn), 88%. Under `COc1ccccc1N1CCN(C(c2ccccc2)c2nnc(-c3ccccc3Cl)o2)CC1` (stereo not drawn) stands 0% (active); under `CCOc1ccccc1NC(=O)CSc1nc(-c2cccs2)cc(C(F)(F)F)n1`, 83%; under `CCC(C(=O)Nc1cccc(C#N)c1)n1nc(-c2ccccc2)ccc1=O` (stereo not drawn), 79%. In the case of `O=C(CCS(=O)(=O)c1cc2c(cc1Cl)NC(=O)CO2)NCc1ccccc1Cl`, the survival was 88%. Under `CCn1c2ccccc2c2cc(CN3CCN(Cc4cc(OC)c(O)c(OC)c4)CC3)ccc21` stands 54%. For the molecule `CCOC(=O)c1cc(=O)n2[nH]c(-c3ccc(C)cc3)cc2n1`, the survival was 107%.

As for `O=C(C1CCN(c2nc3ccccc3[nH]2)CC1)N1CCN(c2cccc(Cl)c2)CC1`, the survival was 0% (active).

`Cc1ccc(-n2ncc(C(=O)NCc3ccc4c(c3)OCO4)c2C2CCN(C(=O)OC(C)(C)C)CC2)cc1C`: the survival is 82%.

With `COc1ccc(-c2nnc(SCC(=O)Oc3cc(C)ccc3C)o2)cc1`, the survival is 86%.

For `CC(C)c1ccc2occ(CC(=O)Nc3ccccc3Cl)c2c1`, the survival is 81%.

Regarding `CCCN1CCN(CCCNC(=O)c2ccc3c(c2)sc2nc(-c4ccc(OC)cc4)cn23)CC1`, the survival was 81%. For `O=C(Nc1nc2ccccc2s1)c1ccc(S(=O)(=O)N2CCCC2)cc1` the value was 80%. For `CCCc1nn2c(=O)cc(COC(=O)c3ccccc3NC(=O)c3ccc(OCC)cc3)nc2s1` the value was 22%; for `COc1ccc(NC(c2ccc(F)cc2)c2nnc(-c3ccccc3Cl)o2)cc1Cl` (stereo not drawn), 88%. In the case of `CCCCOc1ccc(CN2C(=O)C(=O)c3cc(Br)cc(C)c32)cc1OC`, the survival is 59%. For `Cc1ccc(C(=O)COC(=O)c2cc(-c3ccc(Cl)cc3)nc3ccccc23)cc1` the value was 117%; for `CCOC(=O)C1CCC(CN(Cc2cccc(Br)c2)S(=O)(=O)c2ccc(Cl)cc2)CC1` (stereo not drawn), 90%. For `Cc1ccc(C)c(N2CCN(C(=O)c3cn(CC(C)C)c(=O)c4c3c3ccccc3n4C)CC2)c1` the value was 17% (active); for `Cc1ccc(-c2noc(CN(C(=O)c3ccc(C(C)(C)C)cc3)C(C)C)n2)cc1`, -1% (active). Under `C=CCN1C=C/C(=C\C=C(C#N)C#N)c2ccccc21` stands 102%; under `CC(C)c1ccc2oc(-c3ccc(NC(=O)c4cc5ccccc5o4)cc3)nc2c1`, 61%.
